In assay [1] the target is Retinoic acid receptor RXR-alpha (Homo sapiens) (UniProt P19793). Description: ATG_RXRa_TRANS: Attagene TRANS-FACTORIAL HepG2 Assay for human Retinoid X Receptor alpha (RXRa) (AID 2283012; active = hit-call score of the fitted dose curve at least 0.9, where 1 is the maximum). Summed up: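 Transient transfection of human HepG2 with multiple GAL4-UAS reporter constructs; 24 h compound exposure; total RNA isolated, reverse-transcribed, PCR-amplified, 6-FAM labelled, HpaI-cut, resolved by capillary electrophoresis. Positive-direction fit versus DMSO.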
Chain of Retinoic acid receptor RXR-alpha (Homo sapiens) (P19793 whole entry, looked up, the tested form may be a part): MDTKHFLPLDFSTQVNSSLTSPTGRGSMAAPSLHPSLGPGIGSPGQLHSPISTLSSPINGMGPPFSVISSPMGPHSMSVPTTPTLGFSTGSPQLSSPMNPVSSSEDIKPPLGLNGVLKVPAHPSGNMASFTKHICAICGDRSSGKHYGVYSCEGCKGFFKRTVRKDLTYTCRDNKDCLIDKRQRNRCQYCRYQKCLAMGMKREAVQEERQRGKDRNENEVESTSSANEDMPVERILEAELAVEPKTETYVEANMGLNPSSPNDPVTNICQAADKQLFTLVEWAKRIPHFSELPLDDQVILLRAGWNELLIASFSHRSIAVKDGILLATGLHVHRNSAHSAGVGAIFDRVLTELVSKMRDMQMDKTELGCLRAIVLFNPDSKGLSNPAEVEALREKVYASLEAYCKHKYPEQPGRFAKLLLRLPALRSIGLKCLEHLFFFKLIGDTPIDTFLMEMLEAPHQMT

The target in assay [2] is human RAR-related Orphan Receptor gamma (RORg), RORC (gene 6097) (UniProt P51449). Description: ATG_RORg_TRANS: Attagene TRANS-FACTORIAL HepG2 Assay for human RAR-related Orphan Receptor gamma (RORg) (AID 2283011; active = hit-call score of the fitted dose curve at least 0.9, where 1 is the maximum). Summed up: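 Readout: reporter transcript induction (RT-PCR, fluorescent primer extension, capillary electrophoresis) after 24 h compound exposure of transiently transfected HepG2 cells carrying a RORg-Gal4 chimera and GAL4-UAS reporters; DMSO served as baseline, with increasing signal fitted.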
Chain of human RAR-related Orphan Receptor gamma (RORg), RORC (gene 6097) (P51449 whole entry, looked up, the tested form may be a part): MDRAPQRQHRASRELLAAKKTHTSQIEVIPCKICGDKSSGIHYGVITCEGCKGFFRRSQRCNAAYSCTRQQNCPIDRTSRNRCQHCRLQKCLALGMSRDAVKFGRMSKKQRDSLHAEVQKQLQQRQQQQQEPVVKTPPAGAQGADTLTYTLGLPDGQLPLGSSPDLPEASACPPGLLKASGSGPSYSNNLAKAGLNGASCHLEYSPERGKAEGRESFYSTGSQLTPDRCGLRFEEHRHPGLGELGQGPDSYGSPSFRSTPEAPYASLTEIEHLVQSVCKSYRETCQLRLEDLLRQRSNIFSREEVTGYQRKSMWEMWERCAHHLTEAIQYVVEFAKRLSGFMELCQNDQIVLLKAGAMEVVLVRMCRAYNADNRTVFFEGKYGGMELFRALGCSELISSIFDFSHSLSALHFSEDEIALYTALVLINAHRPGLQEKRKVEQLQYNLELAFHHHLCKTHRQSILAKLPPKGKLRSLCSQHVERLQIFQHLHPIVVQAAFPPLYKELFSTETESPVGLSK

Assay [3] deals with human Thyroid Receptor alpha (THRa1), THRA (gene 7067) (UniProt P10827). Description: ATG_THRa1_TRANS: Attagene TRANS-FACTORIAL HepG2 Assay for human Thyroid Receptor alpha (THRa1) (AID 2283014; active = hit-call score of the fitted dose curve at least 0.9, where 1 is the maximum). The method in brief: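 HepG2 cells transiently transfected with multiplexed GAL4-UAS reporter units for exogenous chimeric THRa1-Gal4; reporter mRNA measured 24 h after dosing by RT-PCR, 6-FAM labelling, HpaI digestion and capillary electrophoresis. Gain-of-signal fitted versus DMSO baseline.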
Chain of human Thyroid Receptor alpha (THRa1), THRA (gene 7067) (P10827 whole entry, looked up, the tested form may be a part): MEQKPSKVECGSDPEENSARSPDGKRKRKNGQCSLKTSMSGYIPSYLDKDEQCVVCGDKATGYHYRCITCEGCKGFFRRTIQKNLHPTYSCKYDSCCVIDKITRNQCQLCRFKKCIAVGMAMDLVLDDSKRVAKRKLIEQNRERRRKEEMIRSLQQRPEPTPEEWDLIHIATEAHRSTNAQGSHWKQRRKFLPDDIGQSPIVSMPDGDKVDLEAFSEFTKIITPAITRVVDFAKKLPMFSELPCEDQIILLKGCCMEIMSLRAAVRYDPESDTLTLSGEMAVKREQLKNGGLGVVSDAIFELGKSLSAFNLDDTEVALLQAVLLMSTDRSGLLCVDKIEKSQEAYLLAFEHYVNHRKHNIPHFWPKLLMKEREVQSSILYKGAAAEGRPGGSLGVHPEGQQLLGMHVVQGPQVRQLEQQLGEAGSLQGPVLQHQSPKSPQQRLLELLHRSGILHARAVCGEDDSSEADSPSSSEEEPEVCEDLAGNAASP

Read-out in assay [4]: E-selectin (Homo sapiens) (UniProt P16581)
Description: BSK_3C_Eselectin: BioMAP Diversity Plus: 3C Assay for Eselectin Biomarker Activity (AID 2283015).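 As to outcome: cell surface E-selectin protein quantified by ELISA 24 h after dosing.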 The note with it: primary human endothelial cells (HUVEC); actives raise or lower the signal. Summed up: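 Primary human umbilical vein endothelial cells (3C system) were dosed with chemical and cell-surface E-selectin measured by ELISA 24 h later. Bidirectional curve fitting used DMSO as negative control and baseline.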

Read-out in assay [5]: Interleukin-1 alpha (IL1a), IL1A (gene 3552)
Description: BSK_BE3C_IL1a: BioMAP Diversity Plus: BE3C Assay for Interleukin-1 alpha (IL1a) Biomarker Activity (AID 2283016). The note with it: primary human bronchial epithelial cells; actives raise or lower the signal. The method in brief:
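BE3C primary human bronchial epithelium; cpd 24 h; IL-1a by ELISA; bidirectional fit vs DMSO; parallel SRB (0.1% SRB, 10% TCA fix, 560 nm) for cytotoxicity.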

Read-out in assay [6]: Monocyte Chemoattractant Protein-1 (MCP1), CCL2 (gene 6347)
Description: BSK_3C_MCP1: BioMAP Diversity Plus: 3C Assay for Monocyte Chemoattractant Protein-1 (MCP1) Biomarker Activity (AID 2283017). The settings on record: primary human endothelial cells (HUVEC); actives raise or lower the signal. The method in brief: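 Primary human umbilical vein endothelial cells (3C system) were exposed to test chemical for 24 h, after which MCP-1 was quantified by ELISA. Activity was fitted bidirectionally against DMSO as negative control and baseline.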

Read-out in assay [7]: Monocyte Chemoattractant Protein-1 (MCP1), CCL2 (gene 6347)
Description: BSK_4H_MCP1: BioMAP Diversity Plus: 4H Assay for Monocyte Chemoattractant Protein-1 (MCP1) Biomarker Activity (AID 2283018). The settings on record: primary human endothelial cells (HUVEC); actives raise or lower the signal. Summed up: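 ELISA read-out of MCP-1 from human vascular endothelial primary cells taken at 24 hours after compound exposure. Activity was fitted in both directions relative to DMSO, which served as negative control.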

Read-out in assay [8]: Human Leukocyte Antigen - DR isotype (HLADR), HLA-DRA (gene 3122)
Description: BSK_3C_HLADR: BioMAP Diversity Plus: 3C Assay for Human Leukocyte Antigen - DR isotype (HLADR) Biomarker Activity (AID 2283019).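 As to outcome: ELISA of cell-surface HLA-DR on HUVEC 24 h after dosing.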 The note with it: primary human endothelial cells (HUVEC); actives raise or lower the signal. Summed up:
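Primary human umbilical vein endothelial cells (3C system) were dosed with compound and cell-surface HLA-DR was quantified by ELISA at 24 h. Activity was fitted bidirectionally against DMSO as negative control and baseline.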

Read-out in assay [9]: Interleukin-8 (IL8), CXCL8 (gene 3576)
Description: BSK_3C_IL8: BioMAP Diversity Plus: 3C Assay for Interleukin-8 (IL8) Biomarker Activity (AID 2283020). The settings on record: primary human endothelial cells (HUVEC); actives raise or lower the signal. The method in brief:
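ELISA read-out of IL-8 from human umbilical vein endothelium, measured 24 h after chemical dosing. Activity is expressed relative to DMSO negative control, with both increases and decreases fitted.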

Read-out in assay [10]: Monokine induced gamma interferon (MIG), CXCL9 (gene 4283)
Description: BSK_3C_MIG: BioMAP Diversity Plus: 3C Assay for Monokine induced gamma interferon (MIG) Biomarker Activity (AID 2283021). The note with it: primary human endothelial cells (HUVEC); actives raise or lower the signal. The method in brief: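 Read-out is ELISA detection of MIG on human umbilical vein endothelial cells, taken 24 h after dosing. Gain or loss of signal was scored relative to DMSO controls using bidirectional curve fitting.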

Assay [11] addresses human Vitamin D Receptor (VDR), VDR (gene 7421) (UniProt P11473). Description: ATG_VDR_TRANS: Attagene TRANS-FACTORIAL HepG2 Assay for human Vitamin D Receptor (VDR) (AID 2283022; active = hit-call score of the fitted dose curve at least 0.9, where 1 is the maximum). The method in brief: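 HepG2 cells were transiently transfected with multiple GAL4-UAS reporter units, so signal reflects exogenous chimeric receptor-Gal4 activity. After 24 h compound exposure, reporter mRNA was measured by RT-PCR, fluorescent labelling and capillary electrophoresis, fitted for gain of signal versus DMSO.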

Read-out in assay [12]: Matrix Metallopeptidase 1 (MMP1), MMP1 (gene 4312)
Description: BSK_BE3C_MMP1: BioMAP Diversity Plus: BE3C Assay for Matrix Metallopeptidase 1 (MMP1) Biomarker Activity (AID 2283024). The note with it: primary human bronchial epithelial cells; actives raise or lower the signal. The method in brief: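 Human bronchial epithelial cells (BE3C system) exposed to compound for 24 h; MMP1 then quantified by ELISA. Activity was fitted in both directions relative to DMSO.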

Assay [13] in a line: BSK_3C_Vis: BioMAP Diversity Plus: 3C Assay for Morphology Visualization (AID 2283025).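 Also: fitted both ways so gain or loss versus DMSO counts.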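 As to AC50: light microscopy image of cell morphology used as background control.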 The note with it: primary human endothelial cells (HUVEC). Summed up:
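Chemicals were added to primary human umbilical vein endothelium, cells were incubated 24 h, and morphology was then visualized by light microscopy. Gain or loss of signal was fitted bidirectionally relative to DMSO.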

Read-out in assay [14]: Pselectin, SELP (gene 6403)
Description: BSK_4H_Pselectin: BioMAP Diversity Plus: 4H Assay for Pselectin Biomarker Activity (AID 2283026). The settings on record: primary human endothelial cells (HUVEC); actives raise or lower the signal. The method in brief:
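ELISA read-out of P-selectin on human umbilical vein endothelium after 24 h of dosing. Values derive from bidirectional fitting relative to DMSO. Parallel SRB protein staining flagged overt cytotoxicity.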

A short description of assay [15]: BSK_4H_SRB: Viability Assessment in the BioMAP Diversity Plus: 4H Assay (AID 2283027).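 Also: cells exposed to compound for 24 h before staining.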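 As to AC50: curves fitted both ways versus DMSO so AC50 may be loss or gain.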 The settings on record: primary human endothelial cells (HUVEC). The method in brief: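 Human umbilical vein endothelial cells, 24 h after chemical dosing; total protein measured by 0.1% sulforhodamine B staining after 10% TCA fixation, read at 560 nm. Bidirectional fitting against DMSO.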

A short description of assay [16]: BSK_BE3C_SRB: Viability Assessment in the BioMAP Diversity Plus: BE3C Assay (AID 2283028). The note with it: primary human bronchial epithelial cells. The method in brief:
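Human primary bronchial epithelial cells were exposed to test chemicals for 24 h. Total protein in parallel cultures was then measured by staining with 0.1% sulforhodamine B after 10% TCA fixation, with absorbance read at 560 nm. Activity was fitted bidirectionally against DMSO.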

Read-out in assay [17]: Thrombomodulin, THBD (gene 7056)
Description: BSK_3C_Thrombomodulin: BioMAP Diversity Plus: 3C Assay for Thrombomodulin Biomarker Activity (AID 2283029). The settings on record: primary human endothelial cells (HUVEC); actives raise or lower the signal. Summed up: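 Read-out is ELISA of thrombomodulin on human umbilical vein endothelium 24 h after chemical dosing. Gain or loss of signal is scored relative to DMSO. Overt cytotoxicity is checked in parallel cultures by sulforhodamine B staining.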

Assay [18] is described as follows: BSK_3C_SRB: Viability Assessment in the BioMAP Diversity Plus: 3C Assay (AID 2283023).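 Also: fitted both ways against DMSO so a hit may be signal rise or drop.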 The settings on record: primary human endothelial cells (HUVEC). Summed up:
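Primary human umbilical vein endothelial cells in the 3C system were read 24 h after compound dosing. Total protein was stained with 0.1% sulforhodamine B after 10% TCA fixation and read at 560 nm, with bidirectional fitting against DMSO as baseline.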

Assay [19] has as its target human Retinoid X Receptor beta (RXRb), RXRB (gene 6257) (UniProt P28702). Description: ATG_RXRb_TRANS: Attagene TRANS-FACTORIAL HepG2 Assay for human Retinoid X Receptor beta (RXRb) (AID 2283013; active = hit-call score of the fitted dose curve at least 0.9, where 1 is the maximum). Summed up:
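Transfect HepG2 with GAL4-UAS multi-reporter constructs (chimeric NR-Gal4, TRANS format); dose compound 24 h; isolate RNA, RT-PCR, FAM primer extension, HpaI digest; quantify by capillary electrophoresis; positive direction vs DMSO.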

Records with an inconclusive call do not appear. Calls of active or inactive are those of the source. The calls were made as follows, unless noted: active = hit-call score of the fitted dose curve at least 0.9, where 1 is the maximum; inactive = score below 0.9.

A word on the AC50: it is the midpoint of the concentration-response curve, whichever way the signal moves.

Chain of E-selectin (Homo sapiens) (P16581 whole entry, looked up): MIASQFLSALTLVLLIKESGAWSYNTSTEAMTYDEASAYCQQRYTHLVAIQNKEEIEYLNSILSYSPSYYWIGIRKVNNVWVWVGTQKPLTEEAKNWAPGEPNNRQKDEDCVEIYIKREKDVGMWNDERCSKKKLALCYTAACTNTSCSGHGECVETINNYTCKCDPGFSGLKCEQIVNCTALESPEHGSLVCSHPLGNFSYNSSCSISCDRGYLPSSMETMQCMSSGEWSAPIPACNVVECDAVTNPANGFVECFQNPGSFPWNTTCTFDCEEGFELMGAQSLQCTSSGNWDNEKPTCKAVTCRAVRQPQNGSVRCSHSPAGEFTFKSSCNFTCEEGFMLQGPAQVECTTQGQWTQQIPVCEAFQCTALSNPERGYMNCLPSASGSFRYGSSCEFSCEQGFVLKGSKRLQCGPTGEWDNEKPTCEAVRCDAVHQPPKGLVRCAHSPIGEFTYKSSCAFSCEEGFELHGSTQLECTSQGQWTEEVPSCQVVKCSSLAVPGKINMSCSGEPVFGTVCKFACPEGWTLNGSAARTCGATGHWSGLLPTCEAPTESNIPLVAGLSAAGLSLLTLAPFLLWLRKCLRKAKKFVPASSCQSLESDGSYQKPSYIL
Chain of human Vitamin D Receptor (VDR), VDR (gene 7421) (P11473 whole entry, looked up, the tested form may be a part): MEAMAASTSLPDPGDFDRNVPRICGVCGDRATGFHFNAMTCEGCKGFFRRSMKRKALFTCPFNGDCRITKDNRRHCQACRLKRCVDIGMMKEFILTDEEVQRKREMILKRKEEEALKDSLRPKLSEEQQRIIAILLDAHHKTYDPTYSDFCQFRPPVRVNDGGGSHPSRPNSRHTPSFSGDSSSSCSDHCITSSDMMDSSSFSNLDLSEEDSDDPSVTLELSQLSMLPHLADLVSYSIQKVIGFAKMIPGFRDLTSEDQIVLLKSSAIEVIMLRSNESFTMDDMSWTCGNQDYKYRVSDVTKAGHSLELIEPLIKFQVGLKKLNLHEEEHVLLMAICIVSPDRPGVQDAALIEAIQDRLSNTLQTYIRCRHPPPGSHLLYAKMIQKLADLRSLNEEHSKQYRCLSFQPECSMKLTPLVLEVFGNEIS
Chain of human Retinoid X Receptor beta (RXRb), RXRB (gene 6257) (P28702 whole entry, looked up, the tested form may be a part): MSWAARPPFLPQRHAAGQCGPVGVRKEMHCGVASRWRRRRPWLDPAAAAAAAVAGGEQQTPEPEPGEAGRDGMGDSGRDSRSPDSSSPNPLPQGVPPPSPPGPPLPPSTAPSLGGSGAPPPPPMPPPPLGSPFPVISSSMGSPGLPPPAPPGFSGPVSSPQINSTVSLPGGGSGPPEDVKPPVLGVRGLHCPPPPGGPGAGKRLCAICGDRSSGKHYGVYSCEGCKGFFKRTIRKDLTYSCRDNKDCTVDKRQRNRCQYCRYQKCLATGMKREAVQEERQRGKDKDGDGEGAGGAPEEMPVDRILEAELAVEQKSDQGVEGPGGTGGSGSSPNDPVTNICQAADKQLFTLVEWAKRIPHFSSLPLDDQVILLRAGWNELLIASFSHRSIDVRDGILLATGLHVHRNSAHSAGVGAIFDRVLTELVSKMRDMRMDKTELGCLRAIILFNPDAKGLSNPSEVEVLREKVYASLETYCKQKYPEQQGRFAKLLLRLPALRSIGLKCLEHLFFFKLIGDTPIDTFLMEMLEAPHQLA

With `O=C(CBr)OCc1ccccc1`, the compound was classed as inactive in [1].

As to `CCCCC(CC)COC(=O)c1c(Br)c(Br)c(Br)c(Br)c1C(=O)OCC(CC)CCCC` (configuration not stated), the outcome in assay [2], in assay [1], in [3], in assay [4], in assay [5] and in assay [6] was inactive. For the same compound, the result in assay [7], in assay [8], in assay [9], in assay [10], in assay [11] and in [12] was inactive. In addition, the outcome in assay [13], in assay [14], in assay [15], in assay [16] and in assay [17] was inactive.

On to `CCOP(=S)(OCC)SCn1nnc2ccccc2c1=O`, for which the compound was classed as inactive in [2], in assay [1], in assay [3], in [5], in assay [6] and in assay [7]. The result in assay [9], in assay [10], in assay [11], in assay [18], in [12] and in [13] was inactive. In addition, the result in assay [14], in [15], in [16] and in assay [17] was inactive. Also, the figures for the AC50 in [4] and in [8] were 20 µM (active) and 33.7 µM (active), respectively.

With `OCC1CO1` (configuration not stated), the result in assay [2], in assay [3], in [4], in [5], in assay [6] and in [8] was inactive. In addition, the result in assay [9], in assay [10], in [12], in [13], in [14] and in [15] was inactive. For the same compound, the result in assay [16] and in assay [17] was inactive.

Take `COP(N)(=S)OC`: the call in [2], in assay [1], in assay [19], in [4], in [5] and in assay [6] was inactive. The result in [7], in assay [8], in [9], in [10], in [11] and in [12] was inactive. Besides, the outcome in assay [13], in assay [14], in [15], in assay [16] and in assay [17] was inactive.

`O=P1(N(CCCl)CCCl)NCCCO1` (configuration not stated): the call in assay [2], in assay [4], in assay [5], in assay [6], in assay [7] and in assay [8] was inactive. The outcome in assay [9], in assay [10], in assay [11], in [18], in assay [12] and in assay [13] was inactive. For the same compound, the result in [14], in [15], in [16] and in [17] was inactive.

With `O=[N+]([O-])c1cc(Cl)ccc1Cl`, the outcome in assay [1], in assay [19] and in assay [3] was inactive.

Consider `Cc1ccc(C(=O)Cl)cc1`, for which the compound was called inactive in assay [2] and in assay [1].

With `ClC(Cl)c1ccccc1`, the result in [2], in assay [1], in [19], in assay [3], in assay [4] and in [5] was inactive. The result in [6], in [8], in assay [9], in assay [10], in [12] and in [13] was inactive. Also, the result in assay [14], in assay [15], in [16] and in assay [17] was inactive.

As for `COC(N)=O`, the result in [1] and in assay [3] was inactive.

Consider `CCCCC(CC)COP(=O)(Oc1ccccc1)Oc1ccccc1` (configuration not stated), for which the compound was classed as inactive in assay [1], in assay [19], in assay [10], in [11] and in assay [16]. In addition, the AC50 in [4] is 6.53 µM (active); in assay [5] it was 8.12 µM (active); in assay [6], 10.6 µM (active); in assay [7] it was 7.85 µM (active); in [8], 9.37 µM (active); in assay [9] it was 6.65 µM (active). Further, the half-maximal activity concentration (AC50) in [12] is 1.91 µM (active); in assay [13] it was 10.1 µM (active); in assay [14] it was 12.3 µM (active); in assay [15] it was 20 µM (active); in assay [17] it was 3.97 µM (active).

Values taken from PubChem BioAssay (EPA / NIEHS).
